# Measurements reported in ChEMBL document CHEMBL3988442, “University of Dundee, Small-Polar-MMV Screening Library” (2021).
# How the values were obtained:
# [1] = target: T1, Aspartate--tRNA(Asp/Asn) ligase (Mycobacterium tuberculosis (strain ATCC 25618 / H37Rv)) (UniProt P9WFW3); test: Assay for Asp RNA synthetase-1 from Mycobacterium tuberculosis; format: functional; design: scale not given: direction of the effect not stated beside the values; details: 30 µM; also: in the data most compounds retested in dose-response had high values
# T1 sequence (whole entry): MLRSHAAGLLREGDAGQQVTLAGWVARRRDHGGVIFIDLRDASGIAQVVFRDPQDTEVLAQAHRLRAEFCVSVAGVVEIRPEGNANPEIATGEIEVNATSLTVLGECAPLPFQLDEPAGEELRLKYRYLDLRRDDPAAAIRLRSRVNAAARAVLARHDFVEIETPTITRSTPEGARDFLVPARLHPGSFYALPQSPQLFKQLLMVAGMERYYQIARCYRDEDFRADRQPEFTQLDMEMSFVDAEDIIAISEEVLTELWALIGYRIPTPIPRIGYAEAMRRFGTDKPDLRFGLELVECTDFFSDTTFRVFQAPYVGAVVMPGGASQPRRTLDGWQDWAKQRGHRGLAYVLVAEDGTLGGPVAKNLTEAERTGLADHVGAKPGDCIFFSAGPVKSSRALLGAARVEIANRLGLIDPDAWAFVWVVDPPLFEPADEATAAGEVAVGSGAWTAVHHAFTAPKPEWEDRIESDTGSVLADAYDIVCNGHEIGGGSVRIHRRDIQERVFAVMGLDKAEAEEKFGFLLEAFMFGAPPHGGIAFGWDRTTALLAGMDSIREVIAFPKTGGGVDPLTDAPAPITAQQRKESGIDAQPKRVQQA
# [2] = target: Shiga toxin 2 (Escherichia coli O157:H7) (UniProt P09385+P09386); test: E. coli 0.157:H7 Shiga Toxin SOP - stx2 screening assay; format: functional; design: scale not given: direction of the effect not stated beside the values; details: 30 µM
SMILES,Percent Effect [1] [%],Percent Effect [2] [%]
Cc1nn(C)c2cnn(C(C)C(=O)NCc3cccnc3)c12 (configuration not stated),-7.38,-21.6
COc1ccc(Br)c(C(=O)N2CCC(c3n[nH]c(C4CC4)n3)CC2)c1,0.422,-39.5
CC(C)c1nc(CC(=O)N2CCCC(n3cncn3)C2)cs1 (configuration not stated),-4.06,-31
CCSCCNC(=O)C(c1cccc(C)c1)N(C)C (configuration not stated),0.569,-22.9
CN(CC1CCCO1)C1CCN(CCc2ccccn2)CC1 (configuration not stated),3.12,-6.44
CC(C)(C)c1nnc(CN2CCCC(Cn3cncn3)C2)o1 (configuration not stated),0.322,13
CNC(=O)c1cc2c(nc1N(C)C)CCN(S(=O)(=O)CC(C)C)CC2,-0.801,-2.65
CNC(=O)[C@@]12CCC3(CCN(S(C)(=O)=O)CC3)[C@@H]1CN(S(C)(=O)=O)C2,0.0987,-5.23
CC1(C(=O)N2CCOCC2)CN(Cc2ccccn2)CCO1 (configuration not stated),8.77,-6.1
O=C(NCCCNC(=O)c1cccc(O)c1)Nc1ccc(F)cc1F,-6.98,-56
COCCO[C@@H]1CCN(Cc2csc(C)n2)[C@H]1Cc1ccccc1,3.03,1.09
Cn1cc(C(=O)NCc2cn3c(n2)CN(Cc2ccccn2)CC3)cn1,6.41,-42
CC(O)CN1CCC(CNCc2cccc(OC(C)C)c2)CC1 (configuration not stated),3.21,-10.6
Cn1c(C(F)(F)F)nn(CCNC(=O)c2cnc3ccccc3n2)c1=O,-7.1,-21.4
CCN(CC1CCOC1)C(=O)Nc1ccc(N2CCCC2)nc1 (configuration not stated),0.3,1.73
CN(C)c1cc(CNC(=O)c2cn(-c3ccc(F)cc3)nn2)ccn1,1.09,6.86
O=C(CC1CC1)NCc1cn2c(n1)CN(CC1CC1)CC2,4.87,-4.42
C[C@H]1C[C@@H]2CCN(C(=O)c3ccncn3)C[C@H]2O1,4.15,-27.6
CC(=O)N1[C@H](CN(C)C)C[C@@H]2CN(C(=O)c3cccc(F)c3)CC[C@@H]21,-0.523,-3.85
COc1ccsc1C(=O)N1CCCC(n2nc(C)nc2C)C1 (configuration not stated),0.571,6.02
c1ccc(CN2CCc3nnc(CN4CCCCC4)n3CC2)nc1,3.71,1.8
